# Screening results (PubChem BioAssay)
# The entries come from a sample that favours hits as a whole.
# RBX1-CUL1 inh: inhibitors of human ROC1-CUL1 ubiquitin ligase activity. P62877+Q13616. in vitro K48 di-Ub FRET, acceptor:donor ratio, 45 min. inhibition, % at 10 µM. 140,000 tested, 0.6% active; in the data active means inhibition above about 25%
# Target sequence (P62877 whole entry, looked up): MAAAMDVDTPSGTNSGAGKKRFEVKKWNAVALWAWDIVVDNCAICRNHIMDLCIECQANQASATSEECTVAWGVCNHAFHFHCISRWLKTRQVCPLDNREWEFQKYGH
# Target sequence (Q13616 whole entry, looked up): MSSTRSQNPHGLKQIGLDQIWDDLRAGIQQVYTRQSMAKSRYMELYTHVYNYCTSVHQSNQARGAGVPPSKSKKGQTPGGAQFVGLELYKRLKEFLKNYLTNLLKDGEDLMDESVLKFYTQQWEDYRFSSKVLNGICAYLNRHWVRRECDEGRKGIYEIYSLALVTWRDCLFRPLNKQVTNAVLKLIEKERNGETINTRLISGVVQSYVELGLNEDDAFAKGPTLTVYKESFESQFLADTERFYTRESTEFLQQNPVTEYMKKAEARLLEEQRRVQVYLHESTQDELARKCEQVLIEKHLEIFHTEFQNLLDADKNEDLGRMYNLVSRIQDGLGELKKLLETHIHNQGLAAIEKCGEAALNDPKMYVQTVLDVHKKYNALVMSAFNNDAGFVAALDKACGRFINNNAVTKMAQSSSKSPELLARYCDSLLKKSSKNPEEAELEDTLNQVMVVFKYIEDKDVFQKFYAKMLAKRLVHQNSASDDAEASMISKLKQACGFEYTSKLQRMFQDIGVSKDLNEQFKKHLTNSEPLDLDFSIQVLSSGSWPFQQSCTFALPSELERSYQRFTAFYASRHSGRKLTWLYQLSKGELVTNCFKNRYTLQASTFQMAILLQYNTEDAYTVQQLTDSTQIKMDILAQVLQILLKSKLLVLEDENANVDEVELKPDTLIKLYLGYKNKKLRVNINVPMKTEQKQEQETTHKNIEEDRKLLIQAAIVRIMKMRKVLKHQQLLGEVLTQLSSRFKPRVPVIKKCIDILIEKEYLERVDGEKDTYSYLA
# Numbers stand for hits; – = inactive.
SMILES,RBX1-CUL1 inh
Cc1cc(C)n(-c2ccc(Cl)cc2)c(=O)n1,–
COc1ccc(N2C(C)=Nc3ccc(C)c4nc(C)cc2c34)cc1,–
Cc1ccc(S(=O)(=O)Oc2cc(C(C)(C)C)cc(C(C)(C)C)c2)cc1,–
COc1cc(/C=C2\SC(=O)N(Cc3ccc(F)cc3)C2=O)ccc1OCc1ccc(C(=O)O)cc1,–
CN(C)Cc1cc(F)ccc1Sc1ccc(Cl)c(Cl)c1,–
CCOC(=O)C1=C(C)N=c2s/c(=C\c3cc4c(cc3Br)OCO4)c(=O)n2C1c1ccc(Cl)cc1 (stereo unspecified),–
CSc1cccc(CNC(C)c2cnn(-c3ccccc3)c2C)c1 (stereo unspecified),–
C#CCOc1cc(Br)c(/C=C2/C(=O)N(c3cccc(C(=O)O)c3)N=C2c2ccccc2)cc1OC,90
O=C1NC(=S)N(c2cccc(Br)c2)C(=O)/C1=C/c1cc(I)c(O)c(I)c1,27
COc1ccc(OCC(C[N+](=O)[O-])Oc2ccc(OC)cc2)cc1 (stereo unspecified),–
Cc1ccc(NC(=O)c2cccnc2)c(O)c1,–
Cc1ccc(N2NC(=O)/C(=C/c3ccccc3OCc3ccccc3)C2=O)cc1,–
COc1ccc2c(c1)C=Cc1ccccc1O2,–
COc1cc(NCCCCCN)c2ncccc2c1,26
CN1C(=S)N(c2ccc(Cl)cc2)C(=O)/C1=C/c1cn(CC(=O)NCc2ccco2)c2ccccc12,–
Cc1cccc(C)c1Oc1ncccc1CNC(=O)C1CC(=O)N(C2CC2)C1 (stereo unspecified),–
O=C1C=C2c3ccccc3-c3ccccc3N2C(=O)C1c1ccccc1 (stereo unspecified),–
O=C(NC1(C(F)(F)F)C(=O)N=C2C1C(=O)NC(=O)N2c1ccc(F)cc1)c1ccccc1 (stereo unspecified),–
C=CCn1c(SCC(=O)N2CCC(C)CC2)nc2sc3c(c2c1=O)CCCC3,–
CCCCCCOc1ccccc1/C=C1\C(=O)N(c2ccc([N+](=O)[O-])cc2)N=C1c1ccccc1,–
Cc1ccc(C)n1-c1ccc(C(N)=O)cc1,–
O=C(Nc1ccc(Sc2ccccn2)c(Cl)c1)c1cccs1,–
Cc1[nH][nH]c(=O)c1C(c1cccc(OCc2ccccc2Cl)c1)c1c(C)[nH][nH]c1=O,–
Cc1ccc(Cn2nnc3c2C(=O)c2ccccc2C3=O)cc1,65
Cc1ccc(/C=C2\N=C(c3ccc(C)cc3)OC2=O)cc1,–
SMILES,RBX1-CUL1 inh
CCOc1cc(/C=C2\SC(=S)N(c3ccc(OC)cc3)C2=O)ccc1OCC(=O)O,57
O=C1NN(c2ccc(Cl)c(Cl)c2)C(=O)/C1=C/c1ccccc1,–
NCCNC(=O)c1c(NC(=O)c2ccccc2)sc2c1CCCC2,34.1
O=C(/C=C/C(=O)c1ccccc1)c1ccccc1,27
COc1ccc(NCc2nnc(SCC(=O)Nc3sc4c(c3C#N)CCCC4)n2-c2ccccc2)cc1,–
COc1ccc(CCNC(=S)Nc2c(Cl)cncc2Cl)cc1OC,–
CCc1cc(C(=O)N2CCN(c3ccccc3)CC2)cs1,–
CCOC(=O)C1=C(C)N=c2s/c(=C\c3ccc(O)cc3)c(=O)n2C1c1ccc(F)cc1 (stereo unspecified),–
COc1ccc(N2C(=O)/C(=C\c3ccc(O)c(Br)c3)SC2=S)cc1,42
NC(=O)C1CCCN(C(=O)c2csc3nc(-c4cccc(F)c4)cn23)C1 (stereo unspecified),–
Cc1ccc(-c2ccccc2)n1-c1ccc(Cl)c(C(=O)O)c1,–
CCC1(c2ccccc2)OC(CC(C)OC(C)=O)Nc2ccccc21 (stereo unspecified),–
Cc1ccc(C2c3c(n[nH]c3C)OC(=N)C2C#N)o1 (stereo unspecified),–
O=C(/C=C/c1cccs1)c1ccc2c(c1)OCCO2,–
COC(=O)/C(=C1/C(=O)N(c2ccccc2)N=C1C)C(F)(F)F,38.8
CCCCCC[C@@H]1[C@@H](NS(=O)(=O)c2ccc(C)cc2)C(=O)NC1(C(=O)OCC)C(=O)OCC,–
CCN(CC)CCN1C(=O)C(=O)C(C(=O)c2ccc(F)cc2)C1c1ccc(C)cc1 (stereo unspecified),–
CC(C)OC(=O)c1cccc(NC(=O)Cn2nnc3sc4c(c3c2=O)CCCC4)c1,–
COc1ccc(C2=C(C#N)C(=S)N=C(C3CC3)C2)cc1,–
COc1ccc(C)cc1NC(=O)CN(c1ccccc1Cl)S(C)(=O)=O,–
COc1cc(CN2CCCC2)ccc1OCC(O)CN1CCCCCCC1 (stereo unspecified),–
O=C(O)c1ccccc1-c1occ(C(=O)c2ccccc2)c1C(=O)O,–
COC(=O)c1ccccc1NS(=O)(=O)c1cc(C(C)(C)C)cc(C)c1C,–
Cc1ccc(-c2csc(SC3C(=O)N(c4ccccc4)N=C3c3ccccc3)n2)cc1 (stereo unspecified),83
O=C(/C=C/c1ccco1)Nc1scc(-c2cccs2)c1C(=O)O,28
SMILES,RBX1-CUL1 inh
c1ccc(CN2CCN(c3ncnc4sc(C5COc6ccccc6O5)cc34)CC2)cc1 (stereo unspecified),–
COc1ccc(CN2CC[C@@H](N3CCCCCC3)[C@H](O)C2)c(OC)c1OC,–
Cc1ccc(N=C2S/C(=C\c3ccc(O)cc3)C(=O)N2c2ccc(C)cc2)cc1,–
Cc1ccc(C(=O)O)cc1-n1c(C)ccc1C,96
Cc1cc(/C=C2/SC(=S)N(CC(=O)O)C2=O)c(C)n1-c1ccccc1,–
CCc1ccccc1-n1c(C)cc(/C=C2\C(=O)NC(=O)N(c3cccc(C)c3)C2=O)c1C,–
OCNc1nc2c3ccccc3nc(CCN3CCCCC3)n2n1,46
O=C1NC(=S)N(c2cccc(Br)c2)C(=O)/C1=C/c1ccccc1O,–
O=C(O)c1ccc(/C=C2\SC(=S)N(NC(=O)c3ccccc3)C2=O)cc1,–
COc1ccccc1C1CC(c2ccccc2)=NN1c1ccccc1 (stereo unspecified),–
COc1cccc(CS(=O)(=O)C2C(C)CC(C)(C)CC2O)c1 (stereo unspecified),–
CNC(=O)CSc1nc(-c2ccccc2)cs1,–
CC1(C)Cc2ccccc2C(c2sc3nc(-c4cccs4)cc(C(F)(F)F)c3c2N)=N1,–
O=C1C(=Nc2ccc(Cl)c(Cl)c2)CC(=NS(=O)(=O)c2ccc(Cl)cc2)c2ccccc21,–
CC(=O)Nc1ccc(N2N=C(C)/C(=C/c3ccccc3)C2=O)cc1,41
O=C(Nc1ccc(-c2cccc(F)c2)cc1)C1CCCN(Cc2nccs2)C1 (stereo unspecified),–
CN(Cc1cnn(C)c1)c1nncc(-c2cccc(Cl)c2)n1,–
O=C1C=CC2=C(c3ccccc3C(=O)O)C3C=CC(=O)C(Br)C3OC2=C1Br (stereo unspecified),113
COc1ccccc1N=Cc1cc2c(cc1O)OC(=N)C(C#N)C2c1cccc(F)c1 (stereo unspecified),–
CCCN(CCC)c1ccc(/C=C2/N=C(c3ccccc3)OC2=O)cc1,42
Cc1ccc(NCCNc2cc(C)nc3c2ccc2ccccc23)cc1,–
CC1CCc2c(sc3nnn(Cc4cccc(C(=O)OC(C)C)c4)c(=O)c23)C1 (stereo unspecified),–
CO/C=C\C=C/c1nnn(-c2ccc(Cl)cc2)n1,38
NC(=O)N=Nc1c(O)[nH]c2ccc(Br)cc12,–
Cn1ccnc1Sc1ccc([N+](=O)[O-])c(Sc2nccn2C)n1,–
Cc1cc(C)nc(NS(=O)(=O)c2ccc(NC(=O)COc3ccc(Cl)cc3C)cc2)n1,–
COCC1CCCN(C(=O)c2ccc(N(C)CCc3ccccc3)nc2)C1 (stereo unspecified),–
Cc1ccc(C(=O)Nc2sc3c(c2C(=O)O)CCCC3)cc1,47.0
